# Results published in PubChem BioAssay (NCI).
# The panel holds about 83,000 compounds, 20% with a hit somewhere; the sample as a whole holds those more often.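 Single-concentration screen, 48 h exposure, 96-well plates. Endpoint: percent growth. Below 10 = active.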 Unmarked numbers belong to inactive results. Activity calls are given as the source filed them.
# Key:
# Assay in all cases: NCI-60 one-dose screen, 48 h (100 = growth as untreated, 0 = no growth, -100 = all killed)
# [1] = system: SK-MEL-2 melanoma; details: 10 µM unless noted
# [2] = system: EKVX NSCLC; details: 10 µM
# [3] = system: SN12C renal; details: 10 µM unless noted
# [4] = system: TK-10 renal; details: 10 µM unless noted
# [5] = system: ACHN renal; details: 10 µM unless noted
# [6] = system: CAKI-1 renal; details: 10 µM unless noted
# [7] = system: A498 renal; details: 10 µM unless noted
# [8] = system: CCRF-CEM leukemia; details: 10 µM
# [9] = system: MOLT-4 leukemia; details: 10 µM unless noted
# [10] = system: UO-31 renal; details: 10 µM unless noted
SMILES,growth [1],growth [2],growth [3],growth [4],growth [5],growth [6],growth [7],growth [8],growth [9],growth [10]
O=C(CBr)OCc1ccc([N+](=O)[O-])o1,97.9%,124%,98.8%,101%,89.6%,53.8%,117%,74.1%,95.6%,
CC(=O)OCC(=O)[C@@]1(O)[C@H](C)C[C@H]2[C@@H]3C=C(C)C4=Cc5c(cnn5-c5ccc(F)cc5)C[C@]4(C)[C@H]3[C@@H](O)C[C@@]21C,22.5%,28.5%,40.5%,19.7%,13.5%,,,6.74% (active),,
CC[n+]1c(C)ccc2cc(C)ccc21,106%,72.6%,96.8%,98.1%,106%,113%,96.7%,,89.9%,
C=CCSc1nnc(COc2ccc3c(C)c(Cc4ccccc4)c(=O)oc3c2C)o1,95.9%,108%,95.2%,,97.5%,,110%,95.1%,96%,80%
CC/C(=N\Nc1nc2ccccc2n1C)c1ccccn1,37.6%,6.6% (active),,33.5%,0.59% (active),2.28% (active),-20.7% (active),7.72% (active),1.52% (active),-10.3% (active)
Cc1c(CN(C)C)cc(C(C)C)cc1C(C)C,107%,106%,96.9%,94.9%,112%,103%,94.8%,,,
O=C(/C=C1\C(=O)N(Cc2ccc([N+](=O)[O-])cc2)c2ccccc21)c1ccc(OCCN2CCCC2)cc1,93.7%,71.5%,37.3%,82.8%,45.7%,,83.1%,15.2%,,
Oc1ccccc1\C=N/N=C/C=C/c1ccccc1,92.7%,94.5%,88%,130%,104%,96.7%,78%,7.53% (active),55.3%,
CCCCCCCCCCCCc1ccc([N+](CC)(CC)CC)cc1,42.7%,41%,33.5%,67.1%,85%,88.7%,60%,33%,51.9%,
COc1cc2ncnc(-n3ncc4cc(NC(=O)Nc5ccc(Cl)c(Cl)c5)ccc43)c2cc1OC,-26.6% (active),-16.1% (active),3.99% (active),-14.1% (active),-61.6% (active),8.96% (active),-22.7% (active),22.3%,9.19% (active),
COc1ccc(NC(=O)/C=C(C)/C=C/C=C(C)/C=C/C2=C(C)CCCC2(C)C)cc1,61.6%,82.7%,65.9%,61.6%,54%,66.6%,91.1%,60.6%,76.1%,
COc1ccccc1Cn1cc2c(c1)-c1oncc1CC2,35.6%,20.8%,39%,65.6%,,9.72% (active),29.2%,17.6%,25.6%,
O=C1N/C(=N\c2nnc(-c3ccc(O)cc3)s2)S/C1=C\c1ccccc1O,103%,101%,93.2%,97.9%,97.8%,,107%,95.8%,100%,
CC([C@H]1CC=C2C3CCC4=C[C@@H](N(C)C)CC[C@]4(C)C3CC[C@@]21C)N(C)C (some centres not stated),90.8%,-38.8% (active),21.5%,95.5%,48.1%,-48.8% (active),,43.4%,73.5%,
CC1Cc2cc(F)ccc2-n2cccc21 (configuration not stated),104%,107%,,96.5%,106%,101%,90.7%,111%,113%,99.5%
O=S(=O)(Cc1cccc2c(CS(=O)(=O)c3ccc(Cl)cc3)cccc12)c1ccc(Cl)cc1,98.8%,82.4%,,113%,96.7%,73%,109%,90.7%,95.5%,106%

SMILES,growth [1],growth [2],growth [3],growth [4],growth [5],growth [6],growth [7],growth [8],growth [9],growth [10]
CCCCCCCCCCCCCCCCC(=O)O.CCCCCCCCCCCCCCCCCC(=O)O.CCCCCCCCCCCCCCCCCC(=O)O.CCCCCCCCCCCCCCCCCC(=O)O.CCCCCCCCCCCCCCCCCC(=O)O.CO[CH-]OC12COC1CC(O)C1(C)C(O)C(OC(C)O)C3=C(C)C(OC(=O)C(O)C([NH-])c4ccccc4)CC(O)(C(OC(=O)c4ccccc4)C21)C3(C)C.[Cu+].[Zn].[Zn].[Zn].[Zn].[Zn] (configuration not stated),69.3%,29.5%,29.9%,48%,36.2%,,45.6%,23.7%,29%,
C=CCN(C)C,113%,92%,94.7%,119%,,92.5%,91.1%,,,
CC1(C)CC(=O)C2=C(C1)Oc1nc(N)c(C#N)c(N)c1C2c1ccc(F)cc1 (configuration not stated),107%,97.4%,107%,,107%,92.3%,102%,118%,74.4%,
O=C(/C=C/c1cccc(O)c1)c1cccc(-n2cc(-c3ccc(Cl)cc3)[nH]c2=O)c1,-45.5% (active),1.79% (active),-47% (active),0.394% (active),-80.6% (active),,61.7%,-4.75% (active),-29% (active),
COc1ccc(Oc2[nH]n(C3=Nc4ccccc4Sc4ccccc43)c(=O)c2C#N)cc1,101%,94.4%,102%,108%,89.5%,92.4%,,92.8%,107%,
COc1ccc(C2=NN(C(=O)c3cc(-c4ccc(C)cc4)nc4ccccc34)C(c3cc(-c4ccccc4)nn3-c3ccccc3)C2)cc1 (configuration not stated),94.9%,99.6%,97.7%,,98.6%,,91%,81.5%,84.7%,79.8%
COc1nc(OC)nc(-c2cc(-c3cc(OC)c(OC)c(OC)c3)no2)n1,108%,103%,,101%,108%,96.1%,82.5%,91.3%,92.6%,71.3%
CCC1(CC)C(OC)NC(Br)=C(C#N)C1(C#N)C(N)=O (configuration not stated),102%,103%,,118%,108%,117%,114%,100%,88.4%,85.2%
Nc1nc2c(c3cnccc13)C(c1cccc(Cl)c1)Cc1cnccc1-2 (configuration not stated),26.8%,24.2%,,23.9%,15%,25.2%,-5.65% (active),13.3%,16.5%,26.1%
CC(=O)c1nn(-c2ccc(C)cc2)cc1C(=O)c1cc2c(ccc3ccccc32)oc1=O,99.7%,82.3%,94.3%,144%,88.1%,,124%,98.4%,102%,
CCCC(=O)NNc1[nH]c(-c2ccc(OC)cc2)cc1C(=O)OCC,94.6%,108%,110%,-16.1% (active),,91.1%,95.8%,5.87% (active),3.23% (active),
NC(=O)c1c(Nc2ccccc2)nn2cc(-c3nc4ccccc4s3)c(N)nc12,100%,89.5%,,124%,96.3%,86.2%,92.5%,99.2%,93.3%,81.3%
COc1cc(CCNc2cnc3cc(N)cc(N)c3n2)cc(OC)c1,104%,123%,107%,116%,106%,129%,,-52.5% (active),5.61% (active),
CCN(CCO)CCNc1ccc(C)c2sc3cc(OC)ccc3c(=O)c12,99.1%,86.4%,55.9%,,36.8%,,,47.9%,21.7%,
Cc1ccc2c(O)c(O)cc(NC(C)CCCN)c2n1 (configuration not stated),75%,78%,32.2%,104%,,87.4%,81.3%,39.9%,7.64% (active),
